# RORg inh: ROR gamma (mouse) transcription inhibition. P51450. Drosophila S2 Gal4-RORgamma UAS-luciferase reporter, 20 h. Potency, µM (doses to about 53.6 µM), without a hit: at the top dose activity change, negative = inhibition, usual class: inhibitors. actives 5.4% (n = 310,000). AID 2551; also: % is scaled to controls: 0 for no effect and ±100 for the full control effect; nearly all actives have a fitted effect of over 60% in size
# Target sequence (P51450 whole entry, looked up, the tested form may be a part): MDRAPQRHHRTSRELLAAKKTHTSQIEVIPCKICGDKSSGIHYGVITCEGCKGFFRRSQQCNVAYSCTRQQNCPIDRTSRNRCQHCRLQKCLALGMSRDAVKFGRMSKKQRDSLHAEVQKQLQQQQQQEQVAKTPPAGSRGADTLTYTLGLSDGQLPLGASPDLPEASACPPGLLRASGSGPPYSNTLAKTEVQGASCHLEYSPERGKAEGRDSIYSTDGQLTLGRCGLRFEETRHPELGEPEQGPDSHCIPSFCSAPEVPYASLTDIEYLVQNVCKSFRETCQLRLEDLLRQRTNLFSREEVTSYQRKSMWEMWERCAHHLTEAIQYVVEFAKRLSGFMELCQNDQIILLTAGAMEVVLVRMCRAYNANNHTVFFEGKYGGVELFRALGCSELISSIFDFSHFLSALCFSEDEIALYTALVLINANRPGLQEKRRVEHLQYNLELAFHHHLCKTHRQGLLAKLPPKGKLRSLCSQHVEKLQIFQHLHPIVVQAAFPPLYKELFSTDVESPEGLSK
#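 Luciferase reporter read in Schneider cells carrying Gal4-RORγ (mouse) and UAS-Photinus luciferase; cells given compound 1 h before 700 uM copper sulfate induction, then incubated 20 h at ambient temperature.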
# MCF10A rereplic: DNA re-replication induction in MCF 10a cells; actives 2.9% (n = 350,000); MCF 10A DNA re-replication, Hoechst nuclear intensity, 48 h; Potency, µM (series often up to 46.1 µM), for inactives: at the highest dose activity, positive = re-replication, usual class: activators; also: % of control where 0% means no effect; nearly all actives have a fitted effect of over 50% in size
# SW480 rereplic: inducers of DNA re-replication in SW480 colon cancer cells. SW480 DNA re-replication, Hoechst DNA content imaging, 48 h. Potency, µM (top dose mostly 46.1 µM), for the others: at the highest dose re-replication activation, most hits filed as activators. actives 1.8% (n = 340,000). AID 624297; also: % of control where 0% means no effect; nearly all actives have a fitted effect of over 55% in size
#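 Quantitative HTS format with DMSO vehicle controls; 48 hr drug incubation at 37 C, then 40 min Hoechst staining and scanning imager measurement at 405 nm excitation.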
# KB-V1 MDR tox: KB-V1 MDR subline cytotoxicity; KB-V1 MDR cells viability, CellTiter-Glo, 72 h; Potency, µM (series often up to 46.1 µM), usual class: cytotoxic; actives 3.4% (n = 400,000); also: % is scaled to controls: 0 for no effect and ±100 for the full control effect; nearly all actives have a fitted effect of over 60% in size
#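 Cytotoxicity toward P-gp-expressing KB-V1 cells was determined as loss of CellTiter-Glo luminescence after 72 h at 37 degrees C. Compounds were tested in quantitative HTS format across a concentration range, with curves fitted to normalized data.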
# KB-3-1 cytotox: kills parental KB-3-1 adenocarcinoma cells. actives 1.4% (n = 400,000). KB-3-1 viability, CellTiter-Glo ATP luminescence, 72 h. Potency, µM (top dose mostly 46.1 µM), usual class: cytotoxic; also: % is scaled to controls: 0 for no effect and ±100 for the full control effect; nearly all actives have a fitted effect of over 60% in size
#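 Multi-concentration cytotoxicity screen in KB-3-1 cells grown in DMEM lacking phenol red with 10% FBS. After 72 h at 37 °C with compound, ATP-dependent luminescence was recorded.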
# Gal4-VP16 FLuc: inhibits Gal4-VP16 luciferase reporter, ROR gamma counter-screen. actives 3.5% (n = 310,000). Drosophila S2 Gal4-VP16 UAS-luciferase, luminescence, 20 h. Potency, µM (highest dose often 53.6 µM), for inactives: at the top dose activity, negative = inhibition, usual class: inhibitors;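 also: Gal4-VP16 expression switched on by copper sulfate through the metallothionein promoter; % is scaled to controls: 0 for no effect and ±100 for the full control effect; nearly all actives have a fitted effect of over 50% in size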
# Numbers without * were called inactive; i = inactive; ? = inconclusive; / = no result shown; [ ] = dose if it differs, or a comment. The list is not random: actives were taken first. Their share in the collection is about 10%. Calls follow the shape of the dose curve; as a rule, active = well fitted curve in the direction sought with a large enough effect; inconclusive = small, poorly fitted or top-dose-only effect, or another doubt; inactive = no such curve, though single readings can be large; an effect the other way counts as inactive or inconclusive. Potency is read from the fitted curve at half-maximal effect.
SMILES,RORg inh,MCF10A rereplic,SW480 rereplic,KB-V1 MDR tox,KB-3-1 cytotox,Gal4-VP16 FLuc
CCc1ccc2oc(-c3cc(N)ccc3Cl)nc2c1,?,-3%,-7%[9.22 µM],i,i,10µM*
CN(/N=C/c1ccc(Br)o1)C1=NS(=O)(=O)c2ccccc21,-30%,23µM*,?,i,i,-10%
COc1cccc(NC(=O)c2cn(C3CCCCC3)c(=O)c3c2c2ccccc2n3C)c1,/,/,/,i,i,/
CC1(C(=O)NCc2ccccc2)CN(S(C)(=O)=O)CC(=O)N1C1CC1 (centres undefined),/,/,/,i,i,/
COC(=O)c1ccc(NC(=O)CCS(=O)(=O)c2ccc(C)cc2)cc1,3%,-12%,-2%,i,i,?
CC(=O)Nc1ccc(NC(=O)COC(=O)c2ccccc2OCc2cccc(Br)c2)cc1,/,/,/,i,i,/
COc1ccc(/C=N/n2c(-c3cccs3)n[nH]c2=S)cc1,2.8µM*,11%,-7%,i,i,?
CCc1nc2c(OCCOc3ccc(F)cc3)cccn2c1N(C=O)Cc1ccccc1,/,/,/,i,i,/
COc1ccc(C(=O)N(Cc2ccco2)Cc2cc3cc(C)ccc3[nH]c2=O)cc1OC,/,3%,10%,i,i,/
Cc1ccc(-c2csc(N/N=C/C=C/c3ccccc3)n2)cc1,2.8µM*,9%,4%,i,i,?
COc1ccc(-c2ccc(OC)c(OC)c2OC)c(OC)c1OC,/,-2%,-2%,23µM*,i,/
O=C(c1cc[n+]([O-])cc1)N1CCCC(N2CCN(c3cccc(C(F)(F)F)c3)CC2)C1 (centres undefined),1.3µM*,2%,-2%,i,i,-65%
Nc1nc(-c2ccccc2)c(-c2ccccc2)n1N,0.4µM*,?,-16%,?,i,1.4µM*
O=C(/C=C/[C@H]1O[C@@H](n2ccc(=O)[nH]c2=O)[C@H](O)[C@@H]1O)NCC1CCCO1 (some centres undefined),/,/,/,i,i,/
CC1(C)Cc2nc3sc4c(=O)n(CC(=O)NCc5ccccc5)cnc4c3cc2CO1,11%,6.5µM*,?,3.7µM*,2.6µM*,-5%
O=C(CN1CCN(C(c2ccccc2)c2ccccc2)CC1)NC(=O)NCc1ccco1,-16%,5%,?,2.3µM*,i,-7%
C[C@H]1CCCCO[C@@H](CN(C)C(=O)NC2CCCCC2)[C@@H](C)CN([C@@H](C)CO)C(=O)c2cc(NC(=O)Cc3ccccc3)ccc2O1,/,/,/,i,i,/
Cc1cc(Nc2ccccc2)nc(-c2ccccc2O)n1,42%,?,1%,i,i,-2%
O=C1C=C(c2ccc(-c3ccccc3)cc2)C[C@@H](c2ccc3c(c2)OCO3)C1,/,23%,-10%,?,i,/
CCN(CC)CCCn1c(=S)[nH]c2cc(C(=O)OC)ccc2c1=O,-11%,0%,-6%,i,i,4%
CCOC(=O)c1c(NC(=O)C2=C(C)NC(=S)NC2c2ccc(F)cc2)sc(C)c1C (centres undefined),13µM*,18µM*,?,?,i,?
O=C(Nc1ccc(F)c(F)c1)c1cc(S(=O)(=O)N2CCN(c3ccccn3)CC2)ccc1F,31%,4%,-1%,10µM*,i,-5%
CC(C)C(=O)NC(c1cccs1)c1cc([N+](=O)[O-])c2cccnc2c1O (centres undefined),3.2µM*,?,?,?,?,3.5µM*
COc1ccc(CN(C(=O)/C=C/C(=O)c2ccc(OC)cc2O)C(C(=O)NC2CCCCC2)c2ccncc2)cc1 (centres undefined),-14%[10 µM],14%,?,2.6µM*,i,1%
CCOc1ccc(NC(=O)Nc2cccn(Cc3ccccc3)c2=O)cc1,?,17%,10%,5.8µM*,?,-6%
SMILES,RORg inh,MCF10A rereplic,SW480 rereplic,KB-V1 MDR tox,KB-3-1 cytotox,Gal4-VP16 FLuc
CO[C@@H]1COC(=O)[C@H](C)NC(=O)[C@@H](C)COC(=O)[C@H](C)NC(=O)C/C=C\[C@H]1C,5%[10 µM],/,/,/,/,-6%[10 µM]
C/C(=N\NC(=O)c1ccccc1C)c1cccc([N+](=O)[O-])c1,-15%,0%,-1%,i,i,21%
CCSc1nnc(NC(=O)C2Cc3ccccc3CN2S(=O)(=O)CC)s1 (centres undefined),?,-2%,12%,i,i,-93%
COc1cc2c(cc1OC)C(C)N(C(=O)c1ccc(Br)o1)CC2 (centres undefined),-12%,17%,20%,13µM*,21µM*,-11%
CCOCCCNC(=S)NC1CC2CCC(C1)N2Cc1ccccc1 (centres undefined),-31%,-4%,-7%,i,i,4%
CCN(CC)C(=O)c1sc2nc(-c3ccccn3)[nH]c(=O)c2c1C,/,-2%,89%,?,?,/
CN(C)CCCN(C(=O)c1ccc(S(=O)(=O)N2CCc3ccccc32)cc1)c1nc2ccc(F)cc2s1,-42%,6%,?,i,i,-23%
O=C(c1ccc(Cn2c(=O)[nH]c3ccccc3c2=O)cc1)N1CCN(c2ccccn2)CC1,8%,-1%,-6%,i,i,-2%
O=C1CC(c2ccco2)CC(O)=C1C=Nc1cc(Cl)cc(Cl)c1 (centres undefined),3%,3%,-4%,i,i,3%
O=C(CSc1nc2ccccc2s1)NNC(=S)Nc1ccc(Br)cc1,0.89µM*,?,4%,?,i,?
O=C(CN1CCN(c2ccc(O)cc2)CC1)Nc1cc(S(=O)(=O)N2CCCC2)ccc1Cl,?,11%,?,i,i,-7%
O=[N+]([O-])c1ccc(Nc2nc(N3CCOCC3)nc(N3CCOCC3)n2)cc1,/,2%,-20%,i,i,/
CCc1ccc(-n2c(C)cc(/C=N/NC(=O)c3ccncc3)c2C)cc1,7.1µM*,9%,-11%,i,?,20µM*
CN(C)c1ccc(C(C[N+](=O)[O-])c2c(N)n(C)c(=O)n(C)c2=O)c(F)c1C#N (centres undefined),6.3µM*,3.7µM*,?,i,?,11µM*

# Assay outcomes deposited in PubChem BioAssay by National Center for Advancing Translational Sciences (NCATS).
